Shown are actives, neighbours in structure and some others; about 4.3% of the full set was active somewhere.
NALP1 yeast inh: NALP1 inhibition; S. cerevisiae NALP1/ASC/caspase-1 growth, X-gal OD620, 72 h; inhibition, % at 10 µM; actives 0.61% (n = 280,000); AID 2071; in the data active = inhibition mostly above about 24%, no sharp cut-off; inactive = mostly below about 32%
CR mimetic SO: caloric restriction mimetics inhibiting age-related superoxide in yeast; superoxide response (% of plate mean), % at 10 µM; S. cerevisiae aged cells, superoxide DHE fluorescence; active compounds read low; actives 0.18% (n = 330,000);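 active = superoxide response under a set limit, about three screen SD below normal, cut at about 65% in these data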;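 note: yeast aged for seven days with compound at 30 °C before DHE staining; 100% = average MFI of all compound-treated wells on the plate with controls excluded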
dFosB act-1: mouse delta FosB homodimer activation; purified delta FosB, TAMRA-CDK5 oligo fluorescence polarization; percent of positive-control signal above neutral wells; activation, % at 25 µM; actives 0.99% (n = 340,000);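 active = mean activation above about 17%, with every replicate also reaching it, limit read from the data, passing the limit was not always enough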
GRIN3A LBD mod: modulators (binders) of human NR3A ligand-binding domain; NR3A LBD differential scanning fluorimetry, Tm shift; 0% = protein alone, 100% = glycine-bound protein; Tm shift relative to glycine control, % at 25 µM; actives 2.5% (n = 340,000);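 active = melting temperature shift of at least 10% of the positive control shift, at one fixed dose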
UBC13 polyUb: human UBC13 polyubiquitination inhibition | P61088 | UBC13 polyubiquitin chain formation, TR-FRET | inhibition, % at 20 µM | actives 0.47% (n = 330,000) | AID 485273; in the data active = inhibition above about 45%, passing the limit was not always enough
Target sequence (P61088 whole entry, looked up): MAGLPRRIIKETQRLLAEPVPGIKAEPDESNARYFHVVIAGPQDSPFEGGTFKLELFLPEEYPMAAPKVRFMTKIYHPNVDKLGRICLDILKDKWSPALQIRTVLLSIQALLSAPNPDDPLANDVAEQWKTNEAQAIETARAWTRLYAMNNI
Casp3 UBC13 ctr: inhibits human caspase-3 in UBC13 counter-screen | actives 4% (n = 1,400) | shares compounds with UBC13 polyUb | Recombinant caspase-3, Caspase-Glo 3/7 luminescence, 60 min | inhibition, % at 20 µM;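 active = mean inhibition across replicates above about 26%, limit read from the data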;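 note: plate controls were DMSO with caspase-3 for no effect and DMSO wells lacking enzyme for full effect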
Target sequence (P42574 whole entry, looked up): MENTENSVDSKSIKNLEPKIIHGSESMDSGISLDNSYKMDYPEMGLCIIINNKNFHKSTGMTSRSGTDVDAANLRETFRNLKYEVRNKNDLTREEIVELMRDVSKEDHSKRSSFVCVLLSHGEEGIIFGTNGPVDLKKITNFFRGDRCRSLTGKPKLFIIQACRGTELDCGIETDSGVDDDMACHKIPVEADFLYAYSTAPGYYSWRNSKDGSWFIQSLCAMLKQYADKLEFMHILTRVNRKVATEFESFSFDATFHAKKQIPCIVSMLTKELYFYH
UBC13 confirm: confirmation of human UBC13 polyubiquitin inhibitors; shares compounds with UBC13 polyUb; inhibition, % at 10 µM; UBC13 polyubiquitination, TR-FRET, biochemical; actives 68% (n = 1,400); in the data active = inhibition above about 45%
dFosB act-2: enhances mouse delta FosB homodimer binding to DNA. shares compounds with dFosB act-1. purified delta FosB, TAMRA-CDK5 oligo fluorescence polarization; normalised: neutral wells 0, positive control 100. activation, % at 24.9 µM. 2,400 tested, under 10 active. AID 588690;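 active = highest replicate activation at or above 34% and every replicate reaching that threshold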;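 note: higher polarization means more probe DNA bound by delta FosB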
Numbers without * were called inactive; ? = inconclusive; / = no result given; ! = a repeat was not active.

SMILES | NALP1 yeast inh | CR mimetic SO | dFosB act-1 | GRIN3A LBD mod | UBC13 polyUb | Casp3 UBC13 ctr | UBC13 confirm | others
Cc1sc2ncnc(N3CCC(C(=O)Nc4ccc(C#N)c(Cl)c4)CC3)c2c1C | / | 102 | 32* | 8 | -2 | / | / | dFosB act-2=-3
COCCCNC(=O)c1c(NC(=O)c2ccccc2)n(Cc2ccccc2)c2nc3ccccc3nc12 | / | 129 | 0 | -1 | 49* | -1 | 37
CN(C)CCN(C(=O)COc1ccc(Cl)cc1)c1nc2cc3c(cc2s1)OCO3 | 20 | 103 | 24* | 3 | 3 | / | / | dFosB act-2=-1
CCOc1ccc(C2C(C#N)=C(N)Oc3c2c(=O)oc2ccccc32)cc1 (centres undefined) | 19 | 113 | 21* | 2 | 9 | / | / | dFosB act-2=-3
O=c1[nH]c(=S)[nH]c(O)c1N=Nc1ccc(S(=O)(=O)N2CCc3ccccc32)cc1 | 2 | 89 | 29* | -2 | -74 | / | / | dFosB act-2=8
COc1cc2c(c(OC)c1OC)-c1ccc(SC)c(=O)cc1C(NC(C)=O)CC2 (centres undefined) | / | / | 5 | -4 | / | / | /
O=C(C(=O)N1CCOCC1)c1cn(Cc2ccc(F)cc2)c2ccccc12 | / | 99 | -5 | -2 | 45* | -4 | 42
N[C@@H](Cc1c[nH]c2ccccc12)c1nnc(SCc2ccccc2)o1 | 1 | 85 | -5 | 0 | 7 | / | /
CC/C(=C(\c1ccccc1)c1ccc(OCCN(C)C)cc1)c1ccccc1 | / | 100 | 24*! | -1 | 78* | -1 | 65* | dFosB act-2=-1
CN(C)C(=O)Oc1cccc(-c2cn3cc(Cl)ccc3n2)c1 | 32 | 98 | -13 | -11 | 9 | / | /
CCOc1ccc(NC(=O)C2C3c4ccccc4C(c4ccccc43)C2C(=O)O)cc1 (centres undefined) | -2 | 112 | 4 | 0 | -20 | / | /
CN(C)c1ccc(/C=C/C=C/c2sc3ccccc3[n+]2C)cc1 | 11 | 88 | ? | -3 | -103 | / | /
COc1ccc(OCC(=O)N2CCN(Cc3ccc4c(c3)OCO4)CC2)cc1 | 1 | 68 | -4 | 0 | 5 | / | /
CCOc1c(Cl)cc(CNCCc2c[nH]c3ccccc23)cc1OC | -6 | 92 | -6 | -1 | 12 | / | /
COc1cccc2c1N=C1CCCC3CN(C(C)=O)CCC123 (centres undefined) | / | / | -4 | -3 | / | / | /
COC1=CC=C2[C@H]3Cc4ccc(OC)c5c4[C@@]2(CCN3C)[C@H]1O5 | 17 | 117 | -6 | -2 | 5 | / | /
CC12CNCC(C)(CNC1)C2O (centres undefined) | 12 | 73 | 3 | 2 | 57* | 0 | 1
CCCC12CN3CCN(CC(C3)/C1=N\NC(=O)c1ccncc1)C2 | 2 | 99 | 4 | 7 | -5 | / | /
O=P1(NCCCl)OCCCN1CCCl (centres undefined) | / | 95 | 3 | 1 | 46* | 4 | 3
O=c1[nH]c(=O)n(-c2ccc(Br)cc2)c(O)c1C=NCCN1CCCCC1 | 26 | 100 | -6 | 2 | -7 | / | /
CC(C)N1C(=O)/C(=C/C=C/c2ccco2)C(=O)N(Cc2ccco2)C1=O | 13 | 107 | -15 | -3 | -16 | / | /
CCN(CC)CCCNC(=O)c1c(O)c2ccccc2n(Cc2ccccc2)c1=O | 2 | 97 | -7 | -1 | 53* | 2 | 74*
CCCCCCCSc1cc(OC)c(CCNC)cc1OC | 14 | 107 | 6 | -1 | 51* | -2 | 62*
CC(=O)C1C(N2CC2)CC2C3CC=C4CC(O)CCC4(C)C3CCC21C (centres undefined) | / | / | 36* | -2 | / | / | / | dFosB act-2=2
Nc1c(Br)cc2c3c(cccc13)-c1ccccc1-2 | / | / | / | 8 | / | / | /
COc1cccc(N2CCN(Cc3ccc(Cl)cc3)CC2)c1 | -23 | 77 | 1 | -2 | -2 | / | /
COc1cc2c(c(OC)c1OC)-c1ccc(O)c(=O)cc1[C@@H](N)CC2 | / | 95 | -5 | -6 | 100* | 1 | 93*
COC(=O)C1=C(c2ccc(OCc3ccccc3)cc2)C[C@@H]2CC[C@H]1N2C(=O)NC1CCN(Cc2ccccc2)CC1 | / | 93 | -6 | -5 | 55* | -3 | 30
NC(N)=Nc1ccc2[nH]c3c(c2c1)C[C@@]1(O)[C@H]2Cc4ccc(O)c5c4[C@@]1(CCN2CC1CC1)[C@H]3O5 | / | 106 | 41* | 1 | 53* | -6 | 11
O=C1CN=C(c2ccccc2)c2oc3ccc(Br)cc3c2N1 | 7 | 98 | 30* | 0 | 9 | / | / | dFosB act-2=-6

Bioassay records as filed in PubChem.
